In article PMC4336329 (PLoS ONE, 2015):
Out of some 310,000 compounds screened, about 14,000 (4.5%) showed an effect of 50% or more. Effects have a minus sign here. The list comes from a sample in which strong results are over-represented; it also holds similar structures and randomly drawn compounds.

biological target: human ether-à-go-go-related gene (hERG) potassium channel (human, UniProt Q12809); test: primary screen, population patch clamp on CHO cells stably expressing hERG; higher = less effect of the substance
Sequence (Q12809 whole entry, looked up): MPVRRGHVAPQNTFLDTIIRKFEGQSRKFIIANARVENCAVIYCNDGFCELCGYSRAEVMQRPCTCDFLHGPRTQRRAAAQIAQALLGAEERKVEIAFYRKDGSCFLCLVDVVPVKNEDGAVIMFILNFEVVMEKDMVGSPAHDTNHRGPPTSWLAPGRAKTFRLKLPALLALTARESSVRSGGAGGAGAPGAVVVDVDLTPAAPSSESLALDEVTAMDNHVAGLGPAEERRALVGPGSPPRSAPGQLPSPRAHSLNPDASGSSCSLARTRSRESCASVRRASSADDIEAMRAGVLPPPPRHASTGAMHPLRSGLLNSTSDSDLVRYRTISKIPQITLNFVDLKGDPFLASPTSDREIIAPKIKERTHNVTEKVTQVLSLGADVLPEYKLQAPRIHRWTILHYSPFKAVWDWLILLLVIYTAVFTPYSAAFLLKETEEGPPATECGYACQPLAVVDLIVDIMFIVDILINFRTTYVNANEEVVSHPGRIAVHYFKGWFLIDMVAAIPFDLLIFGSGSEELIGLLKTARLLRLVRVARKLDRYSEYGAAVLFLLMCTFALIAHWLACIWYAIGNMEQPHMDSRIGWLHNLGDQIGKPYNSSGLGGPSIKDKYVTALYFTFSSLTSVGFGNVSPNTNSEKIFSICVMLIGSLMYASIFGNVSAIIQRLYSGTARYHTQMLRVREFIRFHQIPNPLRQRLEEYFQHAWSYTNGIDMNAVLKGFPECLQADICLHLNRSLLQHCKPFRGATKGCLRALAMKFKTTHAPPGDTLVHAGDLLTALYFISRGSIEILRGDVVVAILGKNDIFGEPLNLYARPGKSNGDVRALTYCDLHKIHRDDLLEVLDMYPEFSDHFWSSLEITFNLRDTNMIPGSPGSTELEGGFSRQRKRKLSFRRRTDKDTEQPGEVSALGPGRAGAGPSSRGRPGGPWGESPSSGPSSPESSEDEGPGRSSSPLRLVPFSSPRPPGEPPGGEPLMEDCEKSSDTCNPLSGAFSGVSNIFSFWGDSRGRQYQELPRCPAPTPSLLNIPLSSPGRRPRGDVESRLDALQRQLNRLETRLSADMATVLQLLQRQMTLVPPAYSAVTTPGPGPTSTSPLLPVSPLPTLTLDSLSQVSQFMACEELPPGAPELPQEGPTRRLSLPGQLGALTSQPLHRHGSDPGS
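Also: peak tail current of the secondary pulse compared with the same well before compound.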

SMILES | hERG current change (%, negative = inhibition) at 10uM
Cc1ccc(NC(=O)C(C)Sc2nnc(-c3cccnc3)n2-c2ccccc2)cc1 (centres unmarked) | -81.4%
COc1ccc(N2CCN(C(C)C(=O)Nc3nnc(C)s3)CC2)cc1.Cl (centres unmarked) | -1.41%
CC(=O)N1C2CCCCC2S[C@H]2CCCCC21 (some centres unmarked) | 18.9%
Cc1nc2ccccc2n1/N=C/c1ccc([N+](=O)[O-])o1 | -58.9%
COc1ccc(N2CCN(C(=O)c3oc4ccccc4c3NC(=O)Cc3ccc(OC)c(OC)c3)CC2)cc1 | -28.7%
COc1ccc(CC(=O)Nc2ccc(-c3noc(COc4ccccc4C)n3)cc2)cc1 | 2.1%
O=c1c(-c2nnc(SCc3ccc(Cl)cc3Cl)o2)cccn1Cc1ccccc1 | -62.5%
O=C(NCCCNc1ccnc2cc(Cl)ccc12)c1ccccc1F | -72.4%
CCN1CCN(C(=O)c2nn(-c3ccccc3)c(=O)c3ccccc23)CC1 | -2.92%
COc1cccc(/C=N/NC(=O)c2[nH]c(C)c(C(=O)N/N=C/c3cccc(OC)c3O)c2C)c1O | 11.7%
CN(CC(=O)Nc1cccc2ccccc12)C(=O)/C=C/c1cccs1 | -10.7%
COc1ccc(CCNS(=O)(=O)c2ccc(Br)s2)cc1 | -5.73%
O=C1CC2(CCN(S(=O)(=O)c3ccccc3)CC2)Oc2ccccc21 | -84.6%
CCOc1ccc2[nH]c3c(NCCC(C)C)ncnc3c2c1 | 7.2%
CCCNc1nc2c(c(=O)[nH]c(=O)n2C)n1CCC(C)C | -0.274%
Cc1nc(Cl)c2c(n1)NC1=C(O2)C(=O)CCC1 | 14.7%
CN(Cc1ccccc1)CC(O)COc1ccc(CNCc2nccn2C)cc1 (centres unmarked) | -72.5%
CCCC(c1nnnn1CC1CCCO1)N1CCN(c2ccccc2)CC1.Cl (centres unmarked) | -4.74%
CCCn1c(NC(=O)c2ccccc2Br)nc2ccccc21 | 16.2%
Cc1cc(Cl)ccc1OCC(=O)NNC(=O)c1cnccn1 | 11.6%
O=C(CN1CCC(n2nnc3cc(C(F)(F)F)ccc32)CC1)Nc1ccc2c(c1)CCC2 | 1.83%
COc1cc(C(=S)N2CCOCC2)ccc1OS(=O)(=O)c1ccccc1[N+](=O)[O-] | -1.24%
Cc1ccc(C(=O)N/C(=C/C=C\c2ccccc2)C(=O)NCc2ccco2)cc1 | -27.7%
CCOc1ccc(OCCN2CCCCC2)cc1.O=C(O)C(=O)O | -21.7%

SMILES | hERG current change (%, negative = inhibition) at 10uM
COC(=O)C1=C(c2ccc(F)cc2OCc2ccccc2)C[C@@H]2CC[C@H]1N2C(=O)NCc1ccccc1 | -1.03%
CNC(=O)CSc1nnc(-c2ccco2)n1-c1cccc(C)c1 | -4.75%
CCOC(=O)N1CCN(C(=O)COc2ccc([N+](=O)[O-])cc2)CC1 | -43%
O=C(c1ccc(OC2CCN(CCc3ccccc3)CC2)cc1)N1CCCC(CO)C1 (centres unmarked) | -12.4%
CCc1nc(N2CCN(C(=O)c3ccccc3)CC2)c2c3c(sc2n1)CCCC3 | -12.2%
CCOC(=O)CNC(=O)c1nn(-c2cccc(OC)c2)c(=O)c2ccccc12 | -22.9%
O=C(Nc1ccc(Cl)cc1C(=O)c1ccccc1)c1ccccc1 | 3.76%
CS(=O)(=O)c1ccc(S(=O)(=O)N2CCC(CO)(CCCc3ccccc3)CC2)cc1 | -41.4%
CCOc1ccc(CNC(=O)C(=O)c2cn(CC(=O)N3CCOCC3)c3ccccc23)cc1OC | 17.1%
CN(C)S(=O)(=O)c1cccc(-c2nn(-c3ccccc3)cc2/C=C2\SC(=S)NC2=O)c1 | 20.1%
C=CCOc1ccccc1/C=N/NC(=O)c1ccc(Cl)cc1Cl | -6.98%
CCOCCCNC(=O)c1cn(CC)c2ccc(S(=O)(=O)N3CCCC3)cc2c1=O | -6.08%
Oc1ccc2ccccc2c1CN1CCOCC1 | -6.06%
Cc1cccc2sc(N(CCCN(C)C)C(=O)CN3C(=O)c4ccccc4C3=O)nc12.Cl | -11.2%
CC(C)C(NC(=O)c1ccc2c(c1)OCO2)C(=O)N/N=C\c1ccco1 (centres unmarked) | 2.3%
CCCCC(c1nnnn1C1CCCC1)N1CCN(C2CCCCC2)CC1 (centres unmarked) | -69.8%
C=CCNC(=O)c1ccc(C2SCC(=O)N2Cc2ccccc2)cc1 (centres unmarked) | 6.11%
O=C(N/N=C/c1ccc(O)c(O)c1)NC12CC3CC(CC(C3)C1)C2 | -11.8%
O=C(NCc1ccccc1)c1ccco1 | 2.34%
COc1ccccc1N1CCN(C(=O)c2sc3ncnc(N4CCN(c5ccccn5)CC4)c3c2C)CC1 | -18.8%
Cc1cccc(N(CC(=O)N2CCOCC2)S(C)(=O)=O)c1 | 6.69%
CN1CCCC2(CCCN(Cc3nc(Cc4cccc(C(F)(F)F)c4)no3)C2)C1 (centres unmarked) | -45.2%
OCCSc1nc(-c2ccccc2)nc2c1CCC2 | -12%
